Results as given in the supplement of paper PMC10338343.
± gives the standard deviation.

Legend:
[1] = tested on: MILI (PIWIL2) piRISC loaded with piRNA #1 (26 nt); assay: pre-steady-state target cleavage rate (min^-1); guide: piRNA #1 5'p-UGAGGUAGUAGGUUGUAUAGUAUCCA; higher = faster piRNA-guided slicing of the target; settings: auxiliary factor: 500 nM mouse GTSF1
Procedure, shortened: (§1)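 Sequencing of uncleaved targets, normalised to depth and to weakly complementary targets, was the readout of this Cleave-'n-Seq assay. A transcribed, DNA-blocked target RNA library (0.1 nM) was mixed with 1 nM active affinity-purified piRISC carrying one synthetic guide, with or without 500 nM GTSF1 partner protein, in HEPES–potassium acetate buffer at 33 °C for 0–8 or 0–960 min. Three trials were pooled, k3 was capped at 0.0001 min^-1, and a burst-and-steady-state fit gave the pre-steady-state cleavage rate.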

[2] = tested on: EfPiwi piRISC loaded with piRNA #1 (26 nt); assay: pre-steady-state target cleavage rate (min^-1); auxiliary factor: 500 nM Ephydatia muelleri Gtsf1; guide: piRNA #1 5'p-UGAGGUAGUAGGUUGUAUAGUAUCCA; MIWI and MILI are mouse PIWI proteins and EfPiwi is from a freshwater sponge; tags in brackets are library labels; higher = faster piRNA-guided slicing of the target
Procedure, shortened: as §1

| Sequence | pre-steady-state target cleavage rate [1] | pre-steady-state target cleavage rate [2] |
| --- | --- | --- |
| GGAGACCUAACUAUUACAACCUACUACCUCA | 0.099 ± 0.023 | 0.0205 ± 0.0091 |
| GGAGAGGAUACAAUACAACCUAGUACCUCA | 0.0411 ± 0.0087 | 0.00263 ± 0.0018 |
| GGAGUGCAUACUAUACUACCUACUACCUCA | 0.161 ± 0.0089 | 0.00588 ± 0.0029 |
| GGAGACCAUACUAUACAACCUACAUACCUCA | 0.146 ± 0.018 | 0.00306 ± 0.0029 |
| GGAGACCUACCUAUACAACCUACUACCUCA | 0.117 ± 0.026 | 0.0239 ± 0.012 |
| GGAGACGAAACUAUACAAGCUACUACCUCA | 0.242 ± 0.02 | 0.00338 ± 0.0017 |
| GGAGACCUAUCUAUACAACCUACUACGUCA | 0.0507 ± 0.008 | 0.00352 ± 0.0031 |
| GGAGUGGAUACUAUUCAACCUACUACCACA | 0.093 ± 0.0098 | 0.00327 ± 0.0022 |
| GGAGUCGGAUACUAUACAACCUACUACCUCA | 0.187 ± 0.015 | 0.0621 ± 0.024 |
| GGAGACGAAACUAUACAACCUACUACCACA | 0.219 ± 0.031 | 0.00352 ± 0.0032 |
| GGAGACGAUACUAUUCAACCUACAACCUCA | 0.103 ± 0.013 | 0.0024 ± 0.0017 |
| GGAGUGGAUACAAUACAACCUACUACCUGA | 0.0731 ± 0.011 | 0.00396 ± 0.0018 |
| GGAGUGGUUAGUAUACAACCUACUACCUCA | 0.105 ± 0.011 | 0.00533 ± 0.0036 |
| GGAGAGGAUACUAUCCAACCUACUACCUCA | 0.232 ± 0.015 | 0.00889 ± 0.004 |
| GGAGUGGAUACUAUACAACCUACAUACCUCA | 0.109 ± 0.011 | 0.00344 ± 0.0016 |
| GGAGAGGAUACAAUACAACCUACUACCUGA | 0.0513 ± 0.0087 | 0.0036 ± 0.0016 |
| GGAGACCAUACUAUACAACCUACUACCUCG [g2:g23:cont:t1G] | 0.195 ± 0.017 | 0.0177 ± 0.0074 |
| GGAGACGAUACUAUACUACCAACUACCUCA | 0.00729 ± 0.0029 | 0.0038 ± 0.0023 |
| GGAGUGGAUACUAUACAUCCAACUACCUCA | 0.00718 ± 0.0021 | 0.00457 ± 0.0019 |
| GGAGACCAUACUAUACAACCUUCUACCUGA | 0.00324 ± 0.0032 | 0.00624 ± 0.0044 |

| Sequence | pre-steady-state target cleavage rate [1] | pre-steady-state target cleavage rate [2] |
| --- | --- | --- |
| GGAGUGGAUACUAUACAACCUAUCUACCUCA | 0.113 ± 0.0078 | 0.00584 ± 0.0027 |
| GGAGAGGAAUCUAUACAACCUACUACCUCA | 0.199 ± 0.015 | 0.00943 ± 0.0056 |
| GGAGACCUUUGAAUACAACCUACUACCUCA | 0.00751 ± 0.0038 | 0.00525 ± 0.0038 |
| GGAGACGAUAACUAUACAACCUACUACCUCA | 0.116 ± 0.0099 | 0.0617 ± 0.023 |
| GGAGUGGAUACUAUACAACCUACUACCUACA | 0.122 ± 0.013 | 0.068 ± 0.024 |
| GGAGAGGAUUCUAUACAACCAACUACCUCA | 0.00507 ± 0.0028 | 0.00361 ± 0.0027 |
| GGAGUGGAUACUAUACAACCAACUACCACA | 0.00424 ± 0.0025 | 0.00391 ± 0.0018 |
| GGAGUGGAUACUAUCACAACCUACUACCUCA | 0.199 ± 0.013 | 0.0265 ± 0.011 |
| GGAGACCAUACUAUACAACCUAUCUACCUCA | 0.0997 ± 0.014 | 0.00419 ± 0.0028 |
| GGAGAGGAUACUAUACAACCUACUUCCUCA | 0.0124 ± 0.0047 | 0.00514 ± 0.0026 |
| GGAGACGAUACUAUACAAACCUACUACCUCA | 0.00373 ± 0.0026 | 0.00846 ± 0.0032 |
| GGAGAGGAUAAUAUACAACCUACUACCUCA | 0.135 ± 0.01 | 0.00772 ± 0.0036 |
| GGAGACGAUACUUUACAACGUACUACCUCA | 0.0294 ± 0.0045 | 0.00234 ± 0.0017 |
| GGAGACGAUACUUUACAACCUACUUCCUCA | 0.019 ± 0.0078 | 0.00221 ± 0.002 |
| GGAGACGAUGCUAUACAACCUACUACCUCA | 0.194 ± 0.021 | 0.00734 ± 0.0042 |
| GGAGACGAUACUAUACAACACUACUACCUCA | 0.00963 ± 0.0034 | 0.00912 ± 0.0032 |
| GGAGACCUAACUAUACAACCUACUACCGUCA | 0.15 ± 0.034 | 0.0162 ± 0.0091 |
| GGAGUGGAUACUAUACAACCUACACCUCA | 0.00292 ± 0.0021 | 0.00338 ± 0.0018 |
| GGAGACCUAUGUCAUACAACCUACUACCUCA | 0.0265 ± 0.008 | 0.00679 ± 0.0034 |
| GGAGACGAUACUAUACAACCUACUAUCCUCA | 0.193 ± 0.024 | 0.0049 ± 0.0014 |

| Sequence | pre-steady-state target cleavage rate [1] | pre-steady-state target cleavage rate [2] |
| --- | --- | --- |
| GGAGUGGAUACUAUACAACCGACUACCUCA | 0.00279 ± 0.0026 | 0.00469 ± 0.0016 |
| GGAGACCUAUCUAGUACAACCUACUACCUCA | 0.0316 ± 0.0066 | 0.00434 ± 0.0035 |
| GGAGUGGAUAGUAUACAACCUACAACCUCA | 0.0845 ± 0.011 | 0.00254 ± 0.0017 |
| GGAGAGGAUACUAAACAACCAACUACCUCA | 0.00772 ± 0.0023 | 0.00246 ± 0.0017 |
| GGAGACCUUACUAUACAACGUACUACCUGA | 0.0102 ± 0.0027 | 0.00475 ± 0.0042 |
| GGAGUCGAUACUAUACAACCUUCUACCUCA | 0.00775 ± 0.0022 | 0.00622 ± 0.0028 |
| GGAGACCUAACUAUACAUCCUACUACCUCA | 0.239 ± 0.028 | 0.00745 ± 0.0028 |
| GGAGACCUAUGAUUACAACCUACUACCUCA [g2:g17:cont:t1A] | 0.00593 ± 0.0026 | 0.00451 ± 0.0032 |
| GGAGUGGUUACUAUACAACCUACUACCUGA | 0.0722 ± 0.01 | 0.00386 ± 0.0014 |
| GGAGAGUGAUACUAUACAACCUACUACCUCA | 0.227 ± 0.016 | 0.171 ± 0.053 |
| GGAGUGGAUACUAUUCAACCUACUACGUCA | 0.0439 ± 0.0069 | 0.00281 ± 0.0015 |
| GGAGACCUUACUAUACAACGUACUACCUCA | 0.0177 ± 0.0026 | 0.00318 ± 0.0019 |
| GGAGAGGUUACUAUAGAACCUACUACCUCA | 0.157 ± 0.018 | 0.00277 ± 0.0023 |
| GGAGACCAUACUAUACAACCUACUACACUCA | 0.204 ± 0.027 | 0.00487 ± 0.0033 |
| GGAGACCAUACUAUACAAACCUACUACCUCA | 0.0045 ± 0.003 | 0.00703 ± 0.0028 |
| GGAGUGGAUACUAUACAACCUACUACCUAA | 0.105 ± 0.014 | 0.151 ± 0.054 |
| GGAGACCUAUCUAUACAACCUACUACCUCCA | 0.0927 ± 0.0097 | 0.0208 ± 0.0083 |
| GGAGAGGAUACUAUACAACGUACUACCACA | 0.0287 ± 0.0041 | 0.00287 ± 0.0018 |
| GGAGUGGAAACUAUACAACCUACUACGUCA | 0.0633 ± 0.012 | 0.00326 ± 0.0026 |
| GGAGACGUAUACUAUACAACCUACUACCUCA | 0.193 ± 0.013 | 0.0356 ± 0.013 |
